# Test results published in publication PMC4552634, “A New Set of Chemical Starting Points with Plasmodium falciparum Transmission-Blocking Potential for Antimalarial Drug Discovery” (PLoS ONE, 2015).
# Hit rate of the full screen: of about 13,000 compounds, about 3,200 (25%) showed an effect of 50% or more. Some of the results follow.
# System: P. falciparum stage V gametocytes
# Parameters: BacTiter-Glo ATP luminescence viability of purified stage V gametocytes in 384-well plates, per cent inhibition versus DMSO
# Conditions: 48 h, 5 µM; inhibitor
row,SMILES,% Inhibition [%]
1,S=c1nc(-c2ccccc2)n2ccsc2n1 [TCMDC-123905],9.815
2,O=C(c1cccc(COc2ccc3c(c2)CCN(C2CCCC2)CC3)c1)N1CCN(c2ccncc2)CC1 [TCMDC-134128],76.76
3,COc1ccc(S(=O)(=O)NC2CCN(CCNC(=O)Nc3cc(C)nc4ccccc34)C2)cc1 (stereo not drawn) [TCMDC-136141],-35.07
4,Cc1cc2nc(-c3ccc(OCC(=O)NCc4ccc(C(C)(C)C)cc4)cc3)[nH]c2cc1C [TCMDC-140440],63.48
5,CN1CCN(c2ccnc3ccc(NC(=O)Nc4cccc5c(Br)cccc45)cc23)CC1 [TCMDC-139347],3.223
6,COc1ccc(C2CC(=O)C3=C(C2)NC(C)=C(C(=O)OC2CCCC2)C3c2cccc(O)c2)cc1OC (centres unmarked) [TCMDC-125638],22.13
7,COc1cc(CNC[C@@H](O)[C@H](Cc2ccccc2)NC(=O)c2cc(C3CCCC3)cc(N3CCCS3(=O)=O)c2)cc(OC)c1 [TCMDC-134560],26.15
8,c1ccc(CCNCc2ccc(-c3ccc(CNc4ccc5ncccc5c4)cc3)cc2)cc1 [TCMDC-140725],-47.08
9,CS(=O)(=O)CCNCc1ccc(-c2ccc3ncnc(Nc4ccc(OCc5ccccc5)c(Cl)c4)c3c2)o1 [TCMDC-138467],19.81
10,NC[C@H](CC1CCCCC1)NC(=O)c1ccc(-c2ccnc3[nH]ccc23)s1 [TCMDC-134150],38.45
11,O=C(Nc1ccccc1)NC1CCN(CCC2(c3ccc(Cl)c(Cl)c3)COCN(C(=O)c3ccccc3)C2)C1 (centres unmarked) [TCMDC-141759],59.82
12,Nc1ccc2c(N)c3ccccc3nc2c1 [TCMDC-132034],26.54
13,CS(=O)(=O)c1ccc(-c2cnc(N)c(-c3ccc(O)cc3)c2)cc1 [TCMDC-133348],24.96
14,COc1cc(-c2[nH]c(-c3ccc(OCCN(C)C)cc3)cc2-c2ccncc2)ccc1Cl [TCMDC-141225],-13.45
15,N#CCCN1CCN(Cc2ccc(-c3cccc(-c4nc5ccc(F)cc5[nH]4)c3)cc2)CC1 [TCMDC-133845],7.403
16,N#Cc1ccc(C=CC(=O)NC2CCC(CCN3CCc4ccc(-c5cnccn5)cc4CC3)CC2)cc1 (centres unmarked) [TCMDC-140327],-34.09
17,O=C(/C=C/c1ccc(Cl)c(Cl)c1)NCCCCCN1CCC(NC(=O)Nc2cc(F)ccc2F)CC1 [TCMDC-135713],-50.93
18,Cc1ccc2nc(-c3cc(-c4ccc(OCc5ccccc5)cc4)cnc3N)[nH]c2c1 [TCMDC-135839],-50.65
19,CN1CC=C(c2c[nH]c3ccc(Oc4ccccc4)cc23)CC1 [TCMDC-138966],12.83
20,CS(=O)(=O)c1ccc2c(c1)CCN(CCC1CCC(NC(=O)C(=Cc3cccc(C#N)c3)c3ccc(-c4ccccc4)cc3)CC1)CC2 (centres unmarked) [TCMDC-141427],78.58
21,COc1ccc(-c2cc(-c3nc4ccc(CN)cc4[nH]3)c(=O)n(C)c2)cc1OC [TCMDC-135048],18.44
22,S=C(NN=Cc1ccccn1)Nc1ccc(Cl)c(Cl)c1 [TCMDC-125522],102.5

row,SMILES,% Inhibition [%]
1,CCC(C)c1ccc(-n2c(Nc3ccccc3)nc3cc(S(N)(=O)=O)ccc32)cc1 (centres unmarked) [TCMDC-135490],-10.42
2,COc1ccc(N2C(N)=NC(N)=NC2(C)C)cc1OC [TCMDC-124282],18.93
3,CC(Oc1ccc(C(=O)c2ccc(F)cc2)cc1)C(=O)N1CCc2ccccc21 (stereo not drawn) [TCMDC-123555],10.82
4,CC1CCCCN1S(=O)(=O)c1ccc(NC(=O)c2cc(-c3ccccc3O)n[nH]2)cc1 (centres unmarked) [TCMDC-125855],-44.79
5,CS(=O)(=O)NCCCNCc1ccc(-c2ccc(-c3nc4cc(C(F)(F)F)ccc4[nH]3)cc2)cc1.O=C(O)C(F)(F)F [TCMDC-133080],-31.8
6,CC(C)n1c(CC2CCN(CC3CCN(C(=O)/C=C/c4ccc(Cl)c(Cl)c4)CC3)CC2)nc2ccccc21 [TCMDC-140372],82.38
7,O=C(/C=C/c1ccsc1)NC1CCC(CN2CCC(c3c[nH]c4ccccc34)CC2)CC1 (centres unmarked) [TCMDC-140294],-21.49
8,CN(C)c1ccc(CN2CCC(NC(=O)c3ccc(-c4cccc(F)c4)s3)CC2)cc1 [TCMDC-134327],-0.6628
9,CO/C(=C\C=C\c1cc2cc(Cl)c(Cl)cc2[nH]1)C(=O)NC1CCN(CCOc2ccccc2)CC1 [TCMDC-139454],27.46
10,CN(C)Cc1cccc2[nH]c(-c3csc(Cc4cc(Cl)ccc4OCc4ccccc4)n3)nc12 [TCMDC-132174],97.26
11,CCn1c(-c2nc(-c3ccnc(N4CCN(C)CC4)c3)cnc2N)nc2cc(S(C)(=O)=O)ccc21 [TCMDC-134155],31.49
12,CCc1ccc(C2CCN(CCCCNC(=O)c3ccc(NC(=O)c4ccc(Cl)cc4)cc3)CC2)c(OC(C)=O)c1 [TCMDC-138648],96.99
13,CCn1c(-c2nonc2N)nc2c(-c3cccc(NC(=O)NC45CC6CC(CC(C6)C4)C5)c3)ncc(OCCCN)c21 [TCMDC-136246],20.74
14,CC1(C)CCC(=Cc2ccc(Cl)cc2)CC1(O)Cn1ccnc1 (centres unmarked) [TCMDC-125222],20.04
15,CNS(=O)(=O)c1ccc2c(c1)nc(C1CCN(CC3CCC(NC(=O)/C=C/c4ccc(Cl)c(Cl)c4)CC3)CC1)n2C (centres unmarked) [TCMDC-140374],8.841
16,CCC(CC)N1C(=O)C(c2ccccc2)(c2ccccc2)N=C1N [TCMDC-136516],-14.59
17,CCCCCCCCn1c2c(c(=N)c3c1CCC3)CCC2 [TCMDC-125309],92.39
18,COc1ccc(Nc2ncc3c(-c4ccc(NC(=O)c5cccc(C(F)(F)F)c5)cc4)c[nH]c3n2)cc1OC [TCMDC-138863],-42.22
19,COc1ccc(-c2cc(C(=O)N[C@@H](CC3CCCCC3)C(=O)NC3CCCc4ccccc43)ccc2O)cc1 (stereo partly drawn) [TCMDC-140806],24.41
20,COc1cccc(CN2CCN(C(c3ccccc3)c3ccccc3)CC2)c1O [TCMDC-125556],-14.13
21,COc1ccc(Cl)cc1NC(=O)Nc1cc(C)nc2ccccc12 [TCMDC-125497],-49.54
22,CC(Cc1ccc(NC(=O)c2ccc(NCCc3ccccc3)cc2)cc1)NCCc1cccc(Cl)c1 (centres unmarked) [TCMDC-139832],47.1
